Measurements: PubChem BioAssay (EPA / NIEHS)
Activity calls are given as the source filed them. The calls were made as follows: active = hit-call score of the fitted dose curve at least 0.9, where 1 is the maximum; inactive = score below 0.9.

Tests used:
Conditions in all cases: mRNA level, 48 h; actives raise or lower the signal
[1] = read-out: adenosine kinase (ADK) gene, ADK (gene 132); experiment: LTEA_HepaRG_ADK: Life Technologies and Expression Analysis (LTEA) Assay for adenosine kinase (ADK) gene using HepaRG (AID 2283471)
Procedure, shortened: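 Following 48 h exposure of HepaRG cells in 0.5% DMSO (top concentration 100 uM, duplicate wells), ADK mRNA induction or suppression was measured by qRT-PCR, normalised to ACTB/GAPDH/POLR2A, and fitted bidirectionally relative to vehicle.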

[2] = read-out: Alpha-fetoprotein (AFP) gene, AFP (gene 174); experiment: LTEA_HepaRG_AFP: Life Technologies and Expression Analysis (LTEA) Assay for Alpha-fetoprotein (AFP) gene using HepaRG (AID 2283472)
Procedure, shortened: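 After a 48 h plating period, cells are moved to serum-free induction medium and dosed in duplicate (100 uM maximum, half-log dilutions, 0.5% DMSO) for another 48 h. Total RNA goes to TaqMan qRT-PCR; AFP signal is housekeeping-normalized.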

BCL2L11 (gene 10018) = experiment: LTEA_HepaRG_BCL2L11: Life Technologies and Expression Analysis (LTEA) Assay for Bcl-2 (BCL2L11) gene using HepaRG (AID 2283473)
Procedure, shortened: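 Differentiated human HepaRG cells were exposed 48 h in serum-free induction medium to eight half-log concentrations up to 100 uM in 0.5% DMSO, in duplicate. BCL2L11 mRNA was quantified by TaqMan qRT-PCR, normalized to ACTB, GAPDH and POLR2A; induction or repression fitted versus DMSO.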

[3] = read-out: Apolipoprotein A-V (APOA5) gene, APOA5 (gene 116519); experiment: LTEA_HepaRG_APOA5: Life Technologies and Expression Analysis (LTEA) Assay for Apolipoprotein A-V (APOA5) gene using HepaRG (AID 2283474)
Procedure, shortened: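 Differentiated HepaRG cells in serum-free induction medium, exposed 48 h in duplicate to eight half-log concentrations topping at 100 uM (0.5% DMSO). APOA5 mRNA by Fluidigm TaqMan qRT-PCR, normalized to ACTB, GAPDH and POLR2A; bidirectional fit versus DMSO.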

[4] = read-out: Apoptosis regulator Bcl-2 (Homo sapiens) (UniProt P10415); experiment: LTEA_HepaRG_BCL2: Life Technologies and Expression Analysis (LTEA) Assay for Bcl-2 gene using HepaRG (AID 2283475)
Procedure, shortened: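 Expression change of BCL2 mRNA in HepaRG after 48 h dosing, quantified by TaqMan qRT-PCR against three endogenous controls. Concentration-response used eight points up to 100 uM, vehicle 0.5% DMSO.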

[5] = read-out: Bcl-2 (BID) gene, BID (gene 637); experiment: LTEA_HepaRG_BID: Life Technologies and Expression Analysis (LTEA) Assay for Bcl-2 (BID) gene using HepaRG (AID 2283476)
Procedure, shortened: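 Gain or loss of BID expression is fitted relative to 0.5% DMSO vehicle. Human HepaRG liver cells received a 48 h chemical exposure over an eight-point concentration range.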

Caspase-3 (Homo sapiens) = Caspase-3 (Homo sapiens) (UniProt P42574); experiment: LTEA_HepaRG_CASP3: Life Technologies and Expression Analysis (LTEA) Assay for cysteine-aspartic acid protease (CASP3) using HepaRG (AID 2283477)
Chain of Caspase-3 (Homo sapiens) (P42574 whole entry, looked up): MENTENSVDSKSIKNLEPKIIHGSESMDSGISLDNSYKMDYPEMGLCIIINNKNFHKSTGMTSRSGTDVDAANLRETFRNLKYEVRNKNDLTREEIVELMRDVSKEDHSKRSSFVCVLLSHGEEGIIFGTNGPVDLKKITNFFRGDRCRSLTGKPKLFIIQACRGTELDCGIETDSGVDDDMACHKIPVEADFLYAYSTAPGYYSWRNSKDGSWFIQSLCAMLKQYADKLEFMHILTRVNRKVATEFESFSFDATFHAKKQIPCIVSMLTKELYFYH
Procedure, shortened: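 Differentiated HepaRG cells, plated 48 h, were treated in duplicate in serum-free induction medium for 48 h with eight half-log concentrations up to 100 uM in 0.5% DMSO. CASP3 mRNA measured by qRT-PCR, normalized to ACTB, GAPDH, POLR2A.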

[6] = read-out: Cytochrome P450 (CYP24A1), CYP24A1 (gene 1591); experiment: LTEA_HepaRG_CYP24A1: Life Technologies and Expression Analysis (LTEA) Assay for Cytochrome P450 (CYP24A1) using HepaRG (AID 2283478)
Procedure, shortened: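 HepaRG cells plated 48 h, then exposed in duplicate in serum-free induction medium for 48 h to 8-point half-log series from 100 uM in 0.5% DMSO. CYP24A1 mRNA by Fluidigm qRT-PCR, normalized to ACTB, GAPDH, POLR2A; bidirectional fit versus DMSO.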

[7] = read-out: Cytochrome P450 (CYP1A2), CYP1A2 (gene 1544); experiment: LTEA_HepaRG_CYP1A2: Life Technologies and Expression Analysis (LTEA) Assay for Cytochrome P450 (CYP1A2) using HepaRG (AID 2283479)
Procedure, shortened: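 Differentiated human HepaRG cells in serum-free induction medium exposed 48 hours in duplicate to 8 half-log concentrations from 100 uM, 0.5% DMSO. CYP1A2 mRNA quantified by qRT-PCR, normalized to ACTB, GAPDH and POLR2A; bidirectional fitting versus DMSO.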

[8] = read-out: cysteine-aspartic acid protease (CASP8), CASP8 (gene 841); experiment: LTEA_HepaRG_CASP8: Life Technologies and Expression Analysis (LTEA) Assay for cysteine-aspartic acid protease (CASP8) using HepaRG (AID 2283480)
Procedure, shortened: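 Differentiated human HepaRG cells, plated 48 h then switched to serum-free induction medium, were exposed in duplicate for 48 h to 8 half-log concentrations up to 100 uM in 0.5% DMSO. CASP8 mRNA was quantified by qRT-PCR, normalized to ACTB/GAPDH/POLR2A.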

[9] = read-out: Cytochrome P450 (CYP2B6), CYP2B6 (gene 1555); experiment: LTEA_HepaRG_CYP2B6: Life Technologies and Expression Analysis (LTEA) Assay for Cytochrome P450 (CYP2B6) using HepaRG (AID 2283481)
Procedure, shortened: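 Differentiated human HepaRG cells in serum-free induction medium, dosed in duplicate for 48 h over 8 half-log concentrations topping at 100 uM (0.5% DMSO). CYP2B6 mRNA measured by TaqMan qRT-PCR, normalized to ACTB, GAPDH, POLR2A; bidirectional fit versus DMSO.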

[10] = read-out: Cytochrome P450 2C19 (Homo sapiens) (UniProt P33261); experiment: LTEA_HepaRG_CYP2C19: Life Technologies and Expression Analysis (LTEA) Assay for CYP2C19 using HepaRG (AID 2283482)
Procedure, shortened: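 Differentiated HepaRG cells in serum-free induction medium exposed 48 h in duplicate, 8 concentrations from 100 uM by half-log steps in 0.5% DMSO. CYP2C19 mRNA measured by TaqMan qRT-PCR, normalized to ACTB, GAPDH, POLR2A. Bidirectional fit versus DMSO.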

CYP2C8 (gene 1558) = experiment: LTEA_HepaRG_CYP2C8: Life Technologies and Expression Analysis (LTEA) Assay for CYP2C8 using HepaRG (AID 2283483)
Procedure, shortened: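 Differentiated human HepaRG cells were exposed for 48 h in serum-free induction medium to eight half-log concentrations up to 100 uM in 0.5% DMSO, in duplicate. CYP2C8 mRNA was measured by TaqMan qRT-PCR, normalized to ACTB, GAPDH and POLR2A, and fitted bidirectionally against DMSO.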

CYP2C9 (gene 1559) = experiment: LTEA_HepaRG_CYP2C9: Life Technologies and Expression Analysis (LTEA) Assay for CYP2C9 using HepaRG (AID 2283484)
Procedure, shortened: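 Differentiated human HepaRG cells were exposed 48 h in serum-free induction medium to eight half-log concentrations up to 100 uM in 0.5% DMSO. CYP2C9 mRNA was measured by qRT-PCR, normalized to ACTB, GAPDH and POLR2A, and fitted bidirectionally against DMSO.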

CYP2E1 (gene 1571) = experiment: LTEA_HepaRG_CYP2E1: Life Technologies and Expression Analysis (LTEA) Assay for CYP2E1 using HepaRG (AID 2283485)
Procedure, shortened: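 Differentiated HepaRG cells were treated in duplicate for 48 h with chemicals in 0.5% DMSO, from 100 uM downward in half-log dilutions. RNA was then analysed by qRT-PCR for CYP2E1 induction or loss.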

CYP4A11 (gene 1579) = experiment: LTEA_HepaRG_CYP4A11: Life Technologies and Expression Analysis (LTEA) Assay for CYP4A11 using HepaRG (AID 2283486)
Procedure, shortened: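 Differentiated HepaRG cells, 48 h after plating, exposed in duplicate for 48 h to 8 half-log concentrations up to 100 uM in 0.5% DMSO in serum-free induction medium. CYP4A11 mRNA measured by TaqMan qRT-PCR, normalized to ACTB, GAPDH and POLR2A.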

[11] = read-out: Cytochrome P450 3A4 (Homo sapiens) (UniProt P08684); experiment: LTEA_HepaRG_CYP3A4: Life Technologies and Expression Analysis (LTEA) Assay for CYP3A4 using HepaRG (AID 2283487)
Procedure, shortened: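 In a human hepatic line (HepaRG), duplicate wells were treated 48 h with up to 100 uM chemical in half-log dilutions. Endpoint: CYP3A4 mRNA induction or loss relative to 0.5% DMSO vehicle, by qRT-PCR.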

[12] = read-out: DNA damage-inducible transcript 3 (DDIT3), DDIT3 (gene 1649); experiment: LTEA_HepaRG_DDIT3: Life Technologies and Expression Analysis (LTEA) Assay for DNA damage-inducible transcript 3 (DDIT3) using HepaRG (AID 2283488)
Procedure, shortened: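 Changes in DDIT3 transcript, in either direction relative to 0.5% DMSO vehicle, were quantified by TaqMan qRT-PCR after 48 h chemical exposure of HepaRG cells at 8 concentrations, maximum 100 uM.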

[13] = read-out: Pro-epidermal growth factor (Homo sapiens) (UniProt P01133); experiment: LTEA_HepaRG_EGF: Life Technologies and Expression Analysis (LTEA) Assay for Epidermal growth factor (EGF) using HepaRG (AID 2283489)
Procedure, shortened: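 HepaRG cells (~100,000/well, 48 h pre-culture) exposed in duplicate for 48 h in serum-free induction medium to 8 half-log concentrations up to 100 uM in 0.5% DMSO. EGF mRNA by qRT-PCR, normalized to ACTB/GAPDH/POLR2A; bidirectional fit versus DMSO.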

[14] = read-out: Early growth response protein 1 (EGR1) transcription factor, EGR1 (gene 1958); experiment: LTEA_HepaRG_EGR1: Life Technologies and Expression Analysis (LTEA) Assay for Early growth response protein 1 (EGR1) transcription factor using HepaRG (AID 2283490)
Procedure, shortened: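 Differentiated human HepaRG cells in serum-free induction medium were exposed in duplicate for 48 h to eight concentrations (top 100 uM, half-log steps) in 0.5% DMSO. EGR1 mRNA was quantified by qRT-PCR, normalized to ACTB, GAPDH and POLR2A, and fitted bidirectionally versus DMSO.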

Measured: AC50

Chain of Apoptosis regulator Bcl-2 (Homo sapiens) (P10415 whole entry, looked up): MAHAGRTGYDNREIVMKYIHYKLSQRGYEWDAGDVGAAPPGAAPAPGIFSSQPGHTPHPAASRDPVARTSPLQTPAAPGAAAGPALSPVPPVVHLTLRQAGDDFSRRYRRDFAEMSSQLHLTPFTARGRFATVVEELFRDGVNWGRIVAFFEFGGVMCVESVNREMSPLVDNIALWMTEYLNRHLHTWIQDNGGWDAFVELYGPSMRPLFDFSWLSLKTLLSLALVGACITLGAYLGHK
Chain of Cytochrome P450 3A4 (Homo sapiens) (P08684 whole entry, looked up): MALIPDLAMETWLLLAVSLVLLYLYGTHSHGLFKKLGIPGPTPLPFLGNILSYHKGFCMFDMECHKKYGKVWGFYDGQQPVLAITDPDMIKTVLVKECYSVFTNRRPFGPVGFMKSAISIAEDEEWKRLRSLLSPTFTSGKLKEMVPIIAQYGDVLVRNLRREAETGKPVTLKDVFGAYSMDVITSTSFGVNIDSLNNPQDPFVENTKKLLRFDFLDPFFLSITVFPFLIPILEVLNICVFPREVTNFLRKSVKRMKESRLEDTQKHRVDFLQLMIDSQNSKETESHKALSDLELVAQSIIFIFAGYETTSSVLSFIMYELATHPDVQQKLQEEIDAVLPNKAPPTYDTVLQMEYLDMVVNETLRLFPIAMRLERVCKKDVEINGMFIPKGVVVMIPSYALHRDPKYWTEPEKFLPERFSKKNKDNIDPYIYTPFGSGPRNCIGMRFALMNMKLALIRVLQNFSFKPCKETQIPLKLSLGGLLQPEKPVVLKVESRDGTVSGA
Chain of Cytochrome P450 2C19 (Homo sapiens) (P33261 whole entry, looked up): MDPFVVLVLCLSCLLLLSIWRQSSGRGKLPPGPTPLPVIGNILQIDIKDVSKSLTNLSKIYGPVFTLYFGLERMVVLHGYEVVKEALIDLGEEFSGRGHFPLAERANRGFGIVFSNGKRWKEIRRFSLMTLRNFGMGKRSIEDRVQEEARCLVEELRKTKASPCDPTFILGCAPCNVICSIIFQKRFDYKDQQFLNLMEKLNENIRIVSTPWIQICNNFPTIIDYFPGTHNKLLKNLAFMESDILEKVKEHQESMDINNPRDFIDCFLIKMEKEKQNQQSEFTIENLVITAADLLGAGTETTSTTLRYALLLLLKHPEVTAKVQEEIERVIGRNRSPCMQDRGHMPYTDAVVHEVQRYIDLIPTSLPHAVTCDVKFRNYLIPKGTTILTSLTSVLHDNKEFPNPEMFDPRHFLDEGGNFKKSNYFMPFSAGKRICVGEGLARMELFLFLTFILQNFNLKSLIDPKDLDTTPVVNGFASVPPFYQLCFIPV

CN=C=S
inactive: all assays above

Clc1nc(Cl)nc(Nc2ccccc2Cl)n1
active: [7] 20.1 µM | [9] 34.8 µM | [10] 10.3 µM | CYP2E1 (gene 1571) 16.7 µM | [11] 18.5 µM
inactive: all other assays above

COc1cc(OC)nc(NC(=O)NS(=O)(=O)c2ncccc2OCC(F)(F)F)n1
active: [9] 23.8 µM | [10] 16.3 µM | CYP2C9 (gene 1559) 6.59 µM | [11] 13.3 µM
inactive: all other assays above

CCCCOCN(C(=O)CCl)c1c(CC)cccc1CC
active: [9] 40 µM | [10] 50 µM | CYP4A11 (gene 1579) 50 µM | [11] 27.7 µM
inactive: all other assays above

COC(=O)c1c(C(F)F)nc(C(F)(F)F)c(C2=NCCS2)c1CC(C)C
active: [7] 50 µM | [9] 19.7 µM | [10] 50 µM | CYP2C8 (gene 1558) 50 µM | CYP2E1 (gene 1571) 10.3 µM | [11] 4.46 µM
inactive: all other assays above

C=C(C)CN(CC)c1c([N+](=O)[O-])cc(C(F)(F)F)cc1[N+](=O)[O-]
active: [7] 33 µM | [9] 23.6 µM | [10] 50 µM | CYP2E1 (gene 1571) 87.9 µM | [11] 50 µM
inactive: all other assays above
